Test results: article PMC7862700, “An all-to-all approach to the identification of sequence-specific readers for epigenetic DNA modifications on cytosine”

Legend:
Test in all cases: DAPPL (digital affinity profiling via proximity ligation, sequencing); 10 mM Tris-HCl pH 7.5, 50 mM NaCl, 1 mM DTT, 4% glycerol, room temperature, 30 min; GST-TFs on glutathione beads, 16-mer random dsDNA library, 0.1% formaldehyde crosslink after washing; high values mean tight binding
[1] = molecular target: T1, FLI1 (Homo sapiens, UniProt Q01543 1-452); conditions: protein: recombinant; tags: N-terminal GST; dsDNA, one strand shown
T1 sequence: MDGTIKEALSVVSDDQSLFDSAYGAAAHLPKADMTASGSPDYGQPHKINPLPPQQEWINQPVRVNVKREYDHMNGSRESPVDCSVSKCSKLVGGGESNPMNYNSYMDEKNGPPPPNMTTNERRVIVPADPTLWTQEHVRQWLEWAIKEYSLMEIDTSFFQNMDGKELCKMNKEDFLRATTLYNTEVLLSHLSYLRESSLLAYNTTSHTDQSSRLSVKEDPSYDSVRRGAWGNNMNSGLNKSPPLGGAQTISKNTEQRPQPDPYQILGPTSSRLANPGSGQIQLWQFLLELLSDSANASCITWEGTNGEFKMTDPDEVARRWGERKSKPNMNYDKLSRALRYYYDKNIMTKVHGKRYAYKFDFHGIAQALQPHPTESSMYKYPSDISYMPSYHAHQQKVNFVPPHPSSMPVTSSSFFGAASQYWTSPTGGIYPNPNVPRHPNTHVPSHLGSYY
In short: (§1)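 Human transcription factors carrying a GST fusion were produced in yeast, bound to glutathione beads, tagged with DNA barcodes and pooled together with a tag-only sample. Each pool was held with 200 nmole of a random double-stranded 16-mer DNA library in Tris/NaCl/DTT/glycerol buffer for 30 min at room temperature, then washed, crosslinked in 0.1% formaldehyde, proximity-ligated with BsaI/T4 ligase (1 h, 37 °C), PCR-amplified and sequenced on an Illumina NextSeq500. Binding signal is the read frequency of each hexamer for a given factor divided by its frequency in the tag-only sample.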

[2] = molecular target: T2, ELK1 (Homo sapiens, UniProt P19419 1-428); conditions: protein: recombinant; tags: N-terminal GST; dsDNA, one strand shown
T2 sequence: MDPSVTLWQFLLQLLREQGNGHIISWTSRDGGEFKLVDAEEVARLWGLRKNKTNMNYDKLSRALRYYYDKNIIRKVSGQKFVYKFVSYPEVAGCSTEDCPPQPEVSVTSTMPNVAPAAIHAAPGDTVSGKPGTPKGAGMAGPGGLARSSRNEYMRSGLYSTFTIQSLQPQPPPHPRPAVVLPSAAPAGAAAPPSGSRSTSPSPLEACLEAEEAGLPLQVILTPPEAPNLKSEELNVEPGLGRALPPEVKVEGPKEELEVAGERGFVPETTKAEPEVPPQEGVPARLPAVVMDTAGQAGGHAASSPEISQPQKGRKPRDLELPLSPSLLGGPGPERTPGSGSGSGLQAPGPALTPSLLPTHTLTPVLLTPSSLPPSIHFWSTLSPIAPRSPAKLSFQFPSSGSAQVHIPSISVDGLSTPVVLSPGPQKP
In short: as §1

[3] = molecular target: T3, GABPA (Homo sapiens, UniProt Q06546 1-454); conditions: protein: recombinant; tags: N-terminal GST; dsDNA, one strand shown
T3 sequence: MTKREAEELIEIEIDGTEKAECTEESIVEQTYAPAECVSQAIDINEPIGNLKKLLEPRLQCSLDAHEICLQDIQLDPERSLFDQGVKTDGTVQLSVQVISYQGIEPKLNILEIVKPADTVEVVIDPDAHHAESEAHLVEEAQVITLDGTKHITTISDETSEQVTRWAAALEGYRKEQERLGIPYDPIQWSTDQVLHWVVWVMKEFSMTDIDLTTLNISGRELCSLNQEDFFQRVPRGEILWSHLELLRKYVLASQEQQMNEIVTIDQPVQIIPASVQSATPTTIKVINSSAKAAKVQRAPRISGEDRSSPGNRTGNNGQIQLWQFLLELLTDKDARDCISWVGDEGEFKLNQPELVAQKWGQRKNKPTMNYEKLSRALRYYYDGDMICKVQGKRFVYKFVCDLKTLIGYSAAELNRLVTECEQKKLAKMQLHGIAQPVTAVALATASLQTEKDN
In short: as §1

[4] = molecular target: T4, ERG (Homo sapiens, UniProt P11308 1-479); conditions: protein: recombinant; tags: N-terminal GST; dsDNA, one strand shown
T4 sequence: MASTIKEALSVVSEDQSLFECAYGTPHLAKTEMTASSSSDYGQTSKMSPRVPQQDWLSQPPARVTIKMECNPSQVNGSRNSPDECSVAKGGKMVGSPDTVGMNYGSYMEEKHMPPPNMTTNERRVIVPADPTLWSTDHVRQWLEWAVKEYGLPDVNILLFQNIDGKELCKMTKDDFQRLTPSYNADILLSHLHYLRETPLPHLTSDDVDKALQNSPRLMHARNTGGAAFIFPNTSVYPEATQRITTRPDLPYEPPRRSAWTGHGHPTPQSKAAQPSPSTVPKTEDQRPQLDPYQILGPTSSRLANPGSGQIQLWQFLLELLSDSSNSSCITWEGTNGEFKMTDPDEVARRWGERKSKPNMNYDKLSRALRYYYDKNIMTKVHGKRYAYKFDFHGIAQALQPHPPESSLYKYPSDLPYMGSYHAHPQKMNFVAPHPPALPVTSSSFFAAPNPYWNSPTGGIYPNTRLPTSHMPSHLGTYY
In short: as §1

[5] = molecular target: ELF1 (Homo sapiens, UniProt P32519 1-619); conditions: protein: recombinant; tags: N-terminal GST; dsDNA, one strand shown
In short: as §1

[6] = molecular target: T5, EHF (Homo sapiens, UniProt Q9NZC4 1-300); conditions: protein: recombinant; tags: N-terminal GST; dsDNA, one strand shown
T5 sequence: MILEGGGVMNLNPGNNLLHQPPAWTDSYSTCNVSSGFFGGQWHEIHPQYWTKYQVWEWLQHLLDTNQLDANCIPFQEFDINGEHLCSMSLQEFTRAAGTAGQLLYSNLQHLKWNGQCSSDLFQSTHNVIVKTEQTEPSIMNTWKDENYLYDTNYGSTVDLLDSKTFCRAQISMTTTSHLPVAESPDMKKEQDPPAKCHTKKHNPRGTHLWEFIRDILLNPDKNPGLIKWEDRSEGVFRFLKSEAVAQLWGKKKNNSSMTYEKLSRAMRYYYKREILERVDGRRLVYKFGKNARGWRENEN
In short: as §1

[7] = molecular target: SPI1 (Homo sapiens, UniProt P17947 1-270); conditions: protein: recombinant; tags: N-terminal GST; dsDNA, one strand shown
In short: as §1

[8] = molecular target: SPIB (Homo sapiens, UniProt Q01892 1-262); conditions: protein: recombinant; tags: N-terminal GST; dsDNA, one strand shown
In short: as §1

[9] = molecular target: T6, ELK3 (Homo sapiens, UniProt P41970 1-407); conditions: protein: recombinant; tags: N-terminal GST; dsDNA, one strand shown
T6 sequence: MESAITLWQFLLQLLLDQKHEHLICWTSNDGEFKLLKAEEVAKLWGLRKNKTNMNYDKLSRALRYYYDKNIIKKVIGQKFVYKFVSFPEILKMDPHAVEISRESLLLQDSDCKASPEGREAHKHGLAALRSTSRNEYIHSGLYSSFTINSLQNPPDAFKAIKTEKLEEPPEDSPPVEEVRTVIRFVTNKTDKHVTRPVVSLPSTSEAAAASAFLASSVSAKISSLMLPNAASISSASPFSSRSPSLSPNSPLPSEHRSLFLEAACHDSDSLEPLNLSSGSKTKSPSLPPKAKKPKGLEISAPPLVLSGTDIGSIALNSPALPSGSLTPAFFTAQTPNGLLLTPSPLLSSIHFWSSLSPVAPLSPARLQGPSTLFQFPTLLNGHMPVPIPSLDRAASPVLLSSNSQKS
In short: as §1

[10] = molecular target: T7, FEV (Homo sapiens, UniProt Q99581 1-238); conditions: protein: recombinant; tags: N-terminal GST; dsDNA, one strand shown
T7 sequence: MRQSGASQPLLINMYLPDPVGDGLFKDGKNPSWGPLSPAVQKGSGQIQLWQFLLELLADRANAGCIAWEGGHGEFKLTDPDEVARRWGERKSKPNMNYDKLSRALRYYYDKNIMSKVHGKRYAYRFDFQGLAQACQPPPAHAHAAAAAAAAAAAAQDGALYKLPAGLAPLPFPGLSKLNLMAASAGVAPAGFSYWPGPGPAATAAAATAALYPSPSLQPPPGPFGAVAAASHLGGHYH
In short: as §1

[11] = molecular target: ETV5 (Homo sapiens, UniProt P41161 1-510); conditions: protein: recombinant; tags: N-terminal GST; dsDNA, one strand shown
In short: as §1

[12] = molecular target: HSF1 (Homo sapiens, UniProt Q00613 1-529); conditions: protein: recombinant; tags: N-terminal GST; chain copies: 3; dsDNA, one strand shown
In short: as §1

[13] = molecular target: T8, SPIC (Homo sapiens, UniProt Q8N5J4 1-248); conditions: protein: recombinant; tags: N-terminal GST; dsDNA, one strand shown
T8 sequence: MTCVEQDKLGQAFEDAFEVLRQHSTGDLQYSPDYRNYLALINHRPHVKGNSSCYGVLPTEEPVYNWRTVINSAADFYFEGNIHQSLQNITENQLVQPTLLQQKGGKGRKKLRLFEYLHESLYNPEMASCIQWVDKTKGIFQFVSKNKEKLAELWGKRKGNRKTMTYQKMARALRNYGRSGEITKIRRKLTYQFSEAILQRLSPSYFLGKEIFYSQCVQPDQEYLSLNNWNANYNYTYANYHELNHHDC
In short: as §1

[14] = molecular target: ELF4 (Homo sapiens, UniProt Q99607 1-663); conditions: protein: recombinant; tags: N-terminal GST; dsDNA, one strand shown
In short: as §1

[15] = molecular target: T9, ELK4 (Homo sapiens, UniProt P28324-2 1-405); conditions: protein: recombinant; tags: N-terminal GST; dsDNA, one strand shown
T9 sequence: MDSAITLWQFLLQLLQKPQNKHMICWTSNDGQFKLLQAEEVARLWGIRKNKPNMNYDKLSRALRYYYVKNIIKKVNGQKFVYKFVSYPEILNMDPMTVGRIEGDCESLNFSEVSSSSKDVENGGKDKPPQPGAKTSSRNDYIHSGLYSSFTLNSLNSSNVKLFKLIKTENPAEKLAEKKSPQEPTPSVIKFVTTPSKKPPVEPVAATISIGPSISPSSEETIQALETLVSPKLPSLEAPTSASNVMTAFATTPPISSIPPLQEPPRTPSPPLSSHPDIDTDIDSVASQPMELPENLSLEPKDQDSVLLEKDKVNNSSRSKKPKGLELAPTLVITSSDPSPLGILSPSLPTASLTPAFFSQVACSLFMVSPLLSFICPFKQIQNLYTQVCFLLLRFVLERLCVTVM
In short: as §1

[16] = molecular target: T10, ETV2 (Homo sapiens, UniProt O00321 1-342); conditions: protein: recombinant; tags: N-terminal GST; dsDNA, one strand shown
T10 sequence: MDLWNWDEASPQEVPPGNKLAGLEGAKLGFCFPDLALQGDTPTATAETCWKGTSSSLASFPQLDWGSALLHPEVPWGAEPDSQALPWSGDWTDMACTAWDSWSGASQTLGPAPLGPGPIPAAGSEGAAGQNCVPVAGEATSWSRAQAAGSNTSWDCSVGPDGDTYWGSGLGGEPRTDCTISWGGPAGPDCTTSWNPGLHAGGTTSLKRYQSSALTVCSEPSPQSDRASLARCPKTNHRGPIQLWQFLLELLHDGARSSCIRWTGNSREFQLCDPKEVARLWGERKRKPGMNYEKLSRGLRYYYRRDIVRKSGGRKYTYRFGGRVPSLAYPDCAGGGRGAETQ
In short: as §1

[17] = molecular target: T11, ELF3 (Homo sapiens, UniProt P78545 1-371); conditions: protein: recombinant; tags: N-terminal GST; dsDNA, one strand shown
T11 sequence: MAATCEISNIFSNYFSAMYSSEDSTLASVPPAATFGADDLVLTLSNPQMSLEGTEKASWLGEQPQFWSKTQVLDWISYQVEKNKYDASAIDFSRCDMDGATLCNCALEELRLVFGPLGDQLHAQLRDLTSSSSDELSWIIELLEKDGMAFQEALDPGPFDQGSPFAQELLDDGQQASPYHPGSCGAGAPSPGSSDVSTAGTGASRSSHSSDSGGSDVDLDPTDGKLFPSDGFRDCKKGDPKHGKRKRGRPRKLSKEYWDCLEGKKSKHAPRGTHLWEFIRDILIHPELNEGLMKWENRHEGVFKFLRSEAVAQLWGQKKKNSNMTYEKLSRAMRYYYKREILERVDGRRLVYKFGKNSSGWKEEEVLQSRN
In short: as §1

[18] = molecular target: CRX (Homo sapiens, UniProt O43186 1-299); conditions: protein: recombinant; tags: N-terminal GST; dsDNA, one strand shown
In short: as §1

[19] = molecular target: ETV1 (Homo sapiens, UniProt P50549 1-477); conditions: protein: recombinant; tags: N-terminal GST; dsDNA, one strand shown
In short: as §1

ELF4, sequence (Q99607 whole entry): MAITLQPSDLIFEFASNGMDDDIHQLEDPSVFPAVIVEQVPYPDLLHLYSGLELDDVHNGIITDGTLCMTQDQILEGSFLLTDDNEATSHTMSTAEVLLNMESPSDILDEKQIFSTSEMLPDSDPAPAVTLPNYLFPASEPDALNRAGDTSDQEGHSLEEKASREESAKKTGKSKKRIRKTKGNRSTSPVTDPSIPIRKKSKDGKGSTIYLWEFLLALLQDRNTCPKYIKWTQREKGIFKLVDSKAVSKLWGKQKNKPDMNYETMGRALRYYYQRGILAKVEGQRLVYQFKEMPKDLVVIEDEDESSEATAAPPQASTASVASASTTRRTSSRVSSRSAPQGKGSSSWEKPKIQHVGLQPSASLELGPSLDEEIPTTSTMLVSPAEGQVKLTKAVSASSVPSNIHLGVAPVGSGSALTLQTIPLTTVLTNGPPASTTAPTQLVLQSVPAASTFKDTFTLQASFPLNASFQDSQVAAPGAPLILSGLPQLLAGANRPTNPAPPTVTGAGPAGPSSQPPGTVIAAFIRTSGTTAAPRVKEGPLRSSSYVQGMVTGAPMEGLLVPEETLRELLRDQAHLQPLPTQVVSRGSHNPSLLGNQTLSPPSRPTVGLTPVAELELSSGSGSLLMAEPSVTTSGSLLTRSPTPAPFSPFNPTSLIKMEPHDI
SPIB, sequence (Q01892 whole entry): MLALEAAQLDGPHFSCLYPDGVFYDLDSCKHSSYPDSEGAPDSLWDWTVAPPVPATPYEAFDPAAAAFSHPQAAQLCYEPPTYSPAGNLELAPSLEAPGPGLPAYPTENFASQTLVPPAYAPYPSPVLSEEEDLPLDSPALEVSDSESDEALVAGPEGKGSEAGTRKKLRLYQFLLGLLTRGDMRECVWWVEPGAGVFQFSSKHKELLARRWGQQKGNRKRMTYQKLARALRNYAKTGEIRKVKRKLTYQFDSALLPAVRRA
HSF1, sequence (Q00613 whole entry): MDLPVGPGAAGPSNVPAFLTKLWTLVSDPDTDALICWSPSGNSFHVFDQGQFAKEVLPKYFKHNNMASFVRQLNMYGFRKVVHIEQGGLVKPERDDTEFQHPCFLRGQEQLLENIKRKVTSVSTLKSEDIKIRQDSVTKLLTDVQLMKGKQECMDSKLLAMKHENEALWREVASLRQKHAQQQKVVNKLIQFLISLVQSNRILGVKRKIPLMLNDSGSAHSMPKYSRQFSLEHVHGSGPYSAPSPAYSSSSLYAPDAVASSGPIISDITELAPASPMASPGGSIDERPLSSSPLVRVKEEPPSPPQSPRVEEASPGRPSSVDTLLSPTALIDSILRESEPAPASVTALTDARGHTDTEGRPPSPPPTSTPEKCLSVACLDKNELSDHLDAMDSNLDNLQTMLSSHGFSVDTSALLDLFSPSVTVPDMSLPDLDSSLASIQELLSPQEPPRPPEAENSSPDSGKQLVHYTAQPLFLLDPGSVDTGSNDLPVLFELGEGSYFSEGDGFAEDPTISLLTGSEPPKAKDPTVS
ETV1, sequence (P50549 whole entry): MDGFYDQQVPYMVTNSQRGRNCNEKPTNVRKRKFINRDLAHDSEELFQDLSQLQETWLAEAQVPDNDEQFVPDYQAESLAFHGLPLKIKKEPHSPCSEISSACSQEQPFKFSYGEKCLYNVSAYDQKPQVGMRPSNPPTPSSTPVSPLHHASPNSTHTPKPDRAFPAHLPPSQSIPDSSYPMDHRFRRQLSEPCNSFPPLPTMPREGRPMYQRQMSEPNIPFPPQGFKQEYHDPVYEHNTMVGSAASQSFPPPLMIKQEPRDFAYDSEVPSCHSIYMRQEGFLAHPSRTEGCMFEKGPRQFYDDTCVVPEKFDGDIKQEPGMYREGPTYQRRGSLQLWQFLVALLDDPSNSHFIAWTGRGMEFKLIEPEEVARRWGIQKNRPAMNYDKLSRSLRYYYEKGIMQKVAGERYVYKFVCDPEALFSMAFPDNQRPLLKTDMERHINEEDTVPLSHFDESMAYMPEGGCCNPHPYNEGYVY
ETV5, sequence (P41161 whole entry): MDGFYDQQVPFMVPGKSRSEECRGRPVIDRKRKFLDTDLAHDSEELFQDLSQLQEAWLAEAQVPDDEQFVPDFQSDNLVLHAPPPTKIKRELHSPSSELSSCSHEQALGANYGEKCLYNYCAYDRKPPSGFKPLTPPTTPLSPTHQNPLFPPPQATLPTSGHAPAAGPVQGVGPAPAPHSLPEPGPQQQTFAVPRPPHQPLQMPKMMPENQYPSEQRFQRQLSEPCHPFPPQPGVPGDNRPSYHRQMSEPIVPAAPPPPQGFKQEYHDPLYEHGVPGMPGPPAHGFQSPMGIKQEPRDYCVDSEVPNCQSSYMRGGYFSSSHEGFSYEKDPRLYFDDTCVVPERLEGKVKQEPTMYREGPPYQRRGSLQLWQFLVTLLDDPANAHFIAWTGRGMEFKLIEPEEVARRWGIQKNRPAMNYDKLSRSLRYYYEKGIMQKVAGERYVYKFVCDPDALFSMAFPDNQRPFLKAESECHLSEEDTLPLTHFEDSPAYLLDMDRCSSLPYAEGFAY
ELF1, sequence (P32519 whole entry): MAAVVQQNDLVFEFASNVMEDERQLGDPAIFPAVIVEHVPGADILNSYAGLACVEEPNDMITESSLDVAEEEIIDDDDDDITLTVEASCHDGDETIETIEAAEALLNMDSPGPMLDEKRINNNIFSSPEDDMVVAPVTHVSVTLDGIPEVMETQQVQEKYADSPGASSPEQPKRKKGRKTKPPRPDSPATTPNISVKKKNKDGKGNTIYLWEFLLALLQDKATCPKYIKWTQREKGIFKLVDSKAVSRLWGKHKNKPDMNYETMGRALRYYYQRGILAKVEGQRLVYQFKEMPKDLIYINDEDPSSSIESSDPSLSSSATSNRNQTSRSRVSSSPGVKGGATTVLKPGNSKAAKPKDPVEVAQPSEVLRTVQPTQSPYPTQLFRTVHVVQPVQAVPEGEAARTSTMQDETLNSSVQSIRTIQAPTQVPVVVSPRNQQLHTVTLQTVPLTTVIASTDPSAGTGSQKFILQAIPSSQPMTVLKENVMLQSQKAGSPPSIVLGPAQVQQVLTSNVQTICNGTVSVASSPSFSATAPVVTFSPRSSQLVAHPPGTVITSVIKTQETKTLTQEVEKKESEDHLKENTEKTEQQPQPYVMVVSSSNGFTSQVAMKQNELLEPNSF
CRX, sequence (O43186 whole entry): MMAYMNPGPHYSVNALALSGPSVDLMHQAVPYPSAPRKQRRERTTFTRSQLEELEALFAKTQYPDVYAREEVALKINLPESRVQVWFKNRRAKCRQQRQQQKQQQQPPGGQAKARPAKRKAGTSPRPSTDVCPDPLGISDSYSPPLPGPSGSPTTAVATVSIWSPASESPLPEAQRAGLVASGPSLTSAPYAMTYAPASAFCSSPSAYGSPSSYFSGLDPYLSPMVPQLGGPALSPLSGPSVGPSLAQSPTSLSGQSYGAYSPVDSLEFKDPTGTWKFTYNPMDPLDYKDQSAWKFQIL

CAATTT
binding signal [1]: 1.26 fold enrichment (6-mer frequency, TF over GST control) | binding signal [2]: 1.35 fold enrichment (6-mer frequency, TF over GST control) | binding signal [3]: 1.37 fold enrichment (6-mer frequency, TF over GST control) | binding signal [4]: 1.43 fold enrichment (6-mer frequency, TF over GST control) | binding signal [5]: 1.29 fold enrichment (6-mer frequency, TF over GST control) | binding signal [6]: 1.28 fold enrichment (6-mer frequency, TF over GST control) | binding signal [7]: 1.32 fold enrichment (6-mer frequency, TF over GST control) | binding signal [8]: 1.43 fold enrichment (6-mer frequency, TF over GST control) | binding signal [9]: 1.12 fold enrichment (6-mer frequency, TF over GST control) | binding signal [10]: 1.5 fold enrichment (6-mer frequency, TF over GST control) | binding signal [11]: 1.29 fold enrichment (6-mer frequency, TF over GST control) | binding signal [12]: 1.15 fold enrichment (6-mer frequency, TF over GST control) | binding signal [13]: 1.26 fold enrichment (6-mer frequency, TF over GST control) | binding signal [14]: 1.35 fold enrichment (6-mer frequency, TF over GST control) | binding signal [15]: 1.31 fold enrichment (6-mer frequency, TF over GST control) | binding signal [16]: 1.44 fold enrichment (6-mer frequency, TF over GST control) | binding signal [17]: 1.53 fold enrichment (6-mer frequency, TF over GST control) | binding signal [18]: 1.07 fold enrichment (6-mer frequency, TF over GST control) | binding signal [19]: 1.35 fold enrichment (6-mer frequency, TF over GST control)
